# Source: the supplement of paper PMC11732987, “Enantioselective OTUD7B fragment discovery through chemoproteomics screening and high-throughput optimisation” (Communications Chemistry, 2025)
# A number with no mark means an inactive call.
# Molecular target: USP14 (UniProt P54578)
# Experiment: log2 ratio of Biotin-Ahx-Ub-VS probe labelling (fragment/DMSO); higher = less target engagement (more negative = stronger competition), active = hit call of the paper (q ≤ 0.05, log2 ratio ≤ -1)
# Details: compound concentration: 200 uM; treatment time: 3 h
# Method: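 Competitive ABPP in HEK293T cell lysate. Lysates were treated with each chloroacetamide fragment at 200 µM for 3 h, then with Biotin-Ahx-Ub-VS (0.5 µM, 1 h), NeutrAvidin-enriched and analysed by diaPASEF LC-MS/MS. Protein LFQ was median-normalised; average log2 ratio is fragment/DMSO from an unpaired t-test (n=3 treated, n=44 DMSO). Hits: q ≤ 0.05, log2 ratio ≤ -1, unique peptides ≥ 2.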
# Chain of USP14 (P54578 whole entry, the tested form may be a part): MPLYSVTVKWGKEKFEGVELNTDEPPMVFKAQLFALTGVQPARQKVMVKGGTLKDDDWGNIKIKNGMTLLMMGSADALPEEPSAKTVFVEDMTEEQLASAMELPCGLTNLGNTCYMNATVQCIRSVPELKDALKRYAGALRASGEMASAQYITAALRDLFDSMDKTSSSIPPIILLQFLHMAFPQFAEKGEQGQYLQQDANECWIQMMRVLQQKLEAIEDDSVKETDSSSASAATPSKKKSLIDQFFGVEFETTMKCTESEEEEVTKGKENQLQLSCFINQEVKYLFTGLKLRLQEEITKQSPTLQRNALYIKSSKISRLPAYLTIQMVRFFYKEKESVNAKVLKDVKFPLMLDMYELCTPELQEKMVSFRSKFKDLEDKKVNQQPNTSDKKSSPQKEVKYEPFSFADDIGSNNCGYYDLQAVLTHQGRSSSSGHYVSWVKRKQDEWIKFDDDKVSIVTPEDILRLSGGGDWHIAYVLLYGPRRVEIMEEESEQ
row,SMILES,log2 ratio of Biotin-Ahx-Ub-VS probe labelling
1,NC(=O)C1CCCN(C(=O)CCl)C1 (stereo not given),-0.153
2,CS(=O)(=O)N1CCCN(C(=O)CCl)CC1,0.105
3,O=C(CCl)NC1(c2ccc3c(c2)OCCO3)CCCC1,-0.293
4,O=C(CCl)N1CCC(O)(Cc2ccc(F)cc2)C1 (stereo not given),0.271
5,Cc1cccc(NC(=O)CCl)c1C,-0.488
6,O=C(CCl)Nc1cc2c(cc1Cl)OCCO2,0.233
7,O=C(CCl)N1CCC[C@@H]1c1ccon1,-0.652
8,Cc1cc(C(=O)NC2CCN(C(=O)CCl)CC2)no1,-0.31
9,N#Cc1cnn(-c2ccccc2)c1NC(=O)CCl,-0.345
10,Cc1cccnc1NC(=O)C1CCN(C(=O)CCl)CC1.Cl,-0.377
11,COCC[C@@H](NC(=O)CCl)c1ccccc1,0.0709
12,Cc1nc(-c2cccc(NC(=O)CCl)c2)cs1,-0.378
13,CC1(NC(=O)CCl)CCS(=O)(=O)C1 (stereo not given),-0.815
14,CN(CCc1ncc(Br)cn1)C(=O)CCl.Cl,-0.0202
15,O=C(CCl)N(C1=CCCCC1)C1CC1,-0.423
16,COc1ccccc1C(C)NC(=O)CCl (stereo not given),-0.458
17,O=C(CCl)Nc1ccc(F)cc1F,-0.106
18,Cc1c(NC(=O)CCl)c(=O)n(-c2ccccc2)n1C,-0.215
19,CC(NC(=O)CCl)c1cc2n(n1)CCCC2.Cl (stereo not given),-0.363
20,O=C(CCl)NC1CCS(=O)(=O)c2ccccc21 (stereo not given),-0.152

row,SMILES,log2 ratio of Biotin-Ahx-Ub-VS probe labelling
1,Cc1ccc(N2CCC(NC(=O)CCl)C2=O)cc1 (stereo not given),-0.0106
2,O=C(CCl)N1CCN(c2nc3ccccc3o2)CC1,-0.836
3,Cc1n[nH]c2c1CN(C(=O)CCl)CC2,-0.903
4,Cc1ccccc1OCC(=O)N1CCN(C(=O)CCl)CC1,-0.131
5,Cc1ccc(CN(C)C(=O)CCl)o1,-0.0502
6,O=C(CCl)Nc1ccc(F)cc1Cl,-0.833
7,O=C(CCl)N1CCC2(CCC(O)CC2)CC1,0.0657
8,Cc1ncsc1CCNC(=O)CCl,0.518
9,NC(=O)C1CCCCN1C(=O)CCl (stereo not given),-0.15
10,CC(NC(=O)CCl)c1noc(Cc2ccccc2)n1 (stereo not given),-0.411
11,O=C(CCl)N1CC2(CCOCC2)C1,-0.191
12,Cc1nnc(C(NC(=O)CCl)c2ccccc2)n1C (stereo not given),0.163
13,Cl.Cn1nc2c(c1CNC(=O)CCl)CCCC2,-0.00316
14,CC(NC(=O)CCl)c1ccc2[nH]ncc2c1 (stereo not given),-0.802
15,O=C(CCl)Nc1nnc(CC(F)(F)F)o1,-0.206
16,O=C(CCl)N1CCN(C(=O)N2CCCCC2)CC1,-1.06 (active)
17,COc1cc(Cl)c(C)cc1NC(=O)CCl,-0.458
18,O=C(CCl)Nc1nc(-c2cccs2)cs1,0.15
19,O=C(CCl)NCc1cccc(F)c1,-0.167
20,O=C(CCl)NCC(=O)N1CCCC1,-0.0869
